Reference: PubChem BioAssay
Results filed as inconclusive are left out. Activity calls are given as the source filed them.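 The calls were made as follows, unless noted: active = normalized viability below 100% at a tested concentration; inactive = the rest.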

Columns and labels:
[1] = viability loss in pontine glioma line – cell-based, SU-DIPG-XVII, MIPE5.0, CellTiter-Glo, qHTS, dose response (AID 1347060; cut-off not given, nearly all actives have AC50 up to about 26 µM;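 also: cells exposed to compound for 48 hours before viability readout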); conditions: CellTiter-Glo ATP luminescence
[2] = viability loss in pontine glioma line – cell-based, SU-DIPG-XIII, MIPE5.0, CellTiter-Glo, qHTS, dose response (AID 1347064; cut-off not given, nearly all actives have AC50 up to about 23 µM;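 also: cells exposed to compound for 48 hours before the viability read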); conditions: CellTiter-Glo ATP luminescence
[3] = viability loss in pontine glioma line – cell-based, SU-DIPG-XXV, MIPE5.0, CellTiter-Glo, qHTS, dose response (AID 1347065; cut-off not given, nearly all actives have AC50 up to about 26 µM;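 also: cells exposed to compound for 48 hours before ATP readout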); conditions: CellTiter-Glo ATP luminescence
[4] = JHH-DIPG-1 glioma cell viability, MIPE5.0 library, CellTiter-Glo luminescence, qHTS (AID 1347067; cut-off not given, nearly all actives have AC50 up to about 26 µM;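 also: cells exposed to compound for 48 hours before readout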); conditions: JHH-DIPG-1 glioma viability, CellTiter-Glo ATP luminescence
[5] = growth inhibition of DIPG cells – cell-based, MIPE5.0 library, qHTS (AID 1347068; cut-off not given, nearly all actives have IC50 up to about 30 µM;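 as to IC50: cells exposed to compound for 48 hours before viability readout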); conditions: SU-DIPG-XXV viability
[6] = viability loss with induced miR-34 in A549 – imaging, A549 dox-inducible miR-34, nuclei and caspase counts, primary screen (AID 1347080;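 active = compounds whose cell count with miR-34 switched on is under 0.7 times the count with it off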); conditions: A549 miR-34 inducible, Hoechst nuclei count, 48 h
[7] = MELAS cybrid and Rieske KO viability enhancers – cell-based, MELAS cybrids, Rieske KO mouse fibroblasts, CellTiter-Glo, primary screen (AID 1508586;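 active = mean z-score across replicates of 1.96 or higher in either the MELAS or the Rieske mutant cell line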;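 also: z relative to plate mean and SD of compound and empty wells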); conditions: low glucose
[8] = drug combination growth inhibition, ovarian cancer – cell-based, oncology-focused library, rucaparib conditional, profiling panel (AID 1508598); conditions: patient-derived ovarian cancer cells, CellTiter-Glo viability, 144 h, stronger effect = lower value
[9] = stronger effect = lower value, cell number ratio, induced over uninduced
[10] = measured here: relative caspase fold change +Dox/-Dox
[11] = measured here: total cells with miR-34 induction, stronger effect = lower value
[12] = measured here: total cells without miR-34 induction
[13] = MELAS cybrid survival, CellTiter-Glo 48 h, stronger effect = higher value
[14] = Rieske KO mouse fibroblast survival, CellTiter-Glo 72 h
[15] = at 0.000305 µM, OCI-C5x cells, with rucaparib 10 µM, 100% = cells with rucaparib alone
[16] = at 0.000305 µM, OCI-C5x cells, without rucaparib
[17] = at 0.000305 µM, OCI-P5x cells, with rucaparib 20 µM, 100% = cells with rucaparib alone
[18] = at 0.000305 µM, OCI-P5x cells, without rucaparib
[19] = at 0.00122 µM, OCI-C5x cells, with rucaparib 10 µM, 100% = cells with rucaparib alone
[20] = at 0.00122 µM, OCI-C5x cells, without rucaparib
[21] = at 0.00122 µM, OCI-P5x cells, with rucaparib 20 µM, 100% = cells with rucaparib alone
[22] = at 0.00122 µM, OCI-P5x cells, without rucaparib
[23] = at 0.00488 µM, OCI-C5x cells, with rucaparib 10 µM, 100% = cells with rucaparib alone
[24] = at 0.00488 µM, OCI-C5x cells, without rucaparib
[25] = at 0.00488 µM, OCI-P5x cells, with rucaparib 20 µM, 100% = cells with rucaparib alone
[26] = at 0.00488 µM, OCI-P5x cells, without rucaparib
[27] = at 0.0195 µM, OCI-C5x cells, with rucaparib 10 µM, 100% = cells with rucaparib alone
[28] = at 0.0195 µM, OCI-C5x cells, without rucaparib
[29] = at 0.0195 µM, OCI-P5x cells, with rucaparib 20 µM, 100% = cells with rucaparib alone
[30] = at 0.0195 µM, OCI-P5x cells, without rucaparib
[31] = at 0.0781 µM, OCI-C5x cells, with rucaparib 10 µM, 100% = cells with rucaparib alone
[32] = at 0.0781 µM, OCI-C5x cells, without rucaparib
[33] = at 0.0781 µM, OCI-P5x cells, with rucaparib 20 µM, 100% = cells with rucaparib alone
[34] = at 0.0781 µM, OCI-P5x cells, without rucaparib
[35] = at 0.313 µM, OCI-C5x cells, with rucaparib 10 µM, 100% = cells with rucaparib alone
[36] = at 0.313 µM, OCI-C5x cells, without rucaparib
[37] = at 0.313 µM, OCI-P5x cells, with rucaparib 20 µM, 100% = cells with rucaparib alone
[38] = at 0.313 µM, OCI-P5x cells, without rucaparib
[39] = at 1.25 µM, OCI-C5x cells, with rucaparib 10 µM, 100% = cells with rucaparib alone
[40] = at 1.25 µM, OCI-C5x cells, without rucaparib
[41] = at 1.25 µM, OCI-P5x cells, with rucaparib 20 µM, 100% = cells with rucaparib alone
[42] = at 1.25 µM, OCI-P5x cells, without rucaparib
[43] = at 5 µM, OCI-C5x cells, with rucaparib 10 µM, 100% = cells with rucaparib alone
[44] = at 5 µM, OCI-C5x cells, without rucaparib
[45] = at 5 µM, OCI-P5x cells, with rucaparib 20 µM, 100% = cells with rucaparib alone
[46] = at 5 µM, OCI-P5x cells, without rucaparib

CN1CCC(c2c(O)cc(O)c3c(=O)cc(-c4ccccc4Cl)oc23)C1CO (centres undefined)
1620: cell count [6, 11]
active: AC50 [1] 934 nM | AC50 [2] 1180 nM | AC50 [3] 1180 nM | AC50 [4] 1180 nM | IC50 [5] 1860 nM
-6.97: z-score [7, 14]
inactive: fold change [6, 9] 0.969 | z-score [7, 13] 0.124
1670: cell count [6, 12]
0.481: fold change [6, 10]

CN(NC(=O)CC(=O)NN(C)C(=S)c1ccccc1)C(=S)c1ccccc1
-2.56: z-score [7, 14]
5740: cell count [6, 12]
active: AC50 [1] 18.6 nM | AC50 [2] 9.34 nM | AC50 [3] 18.6 nM | AC50 [4] 5.25 nM | z-score [7, 13] 2.12 | viability [8, 17] 83.3% | viability [8, 18] 88% | viability [8, 21] 80.6% | viability [8, 22] 75.2% | viability [8, 25] 82.9% | viability [8, 26] 81.1% | viability [8, 29] 88.5% | viability [8, 30] 84.6% | viability [8, 33] 98.6% | viability [8, 34] 81% | viability [8, 37] 96% | viability [8, 38] 95.1% | viability [8, 41] 82.2% | viability [8, 42] 97.2% | viability [8, 45] 99% | viability [8, 46] 98%
4660: cell count [6, 11]
1.14: fold change [6, 10]
inactive: outcome [5] | fold change [6, 9] 0.813 | viability [8, 15] 121% | viability [8, 16] 108% | viability [8, 19] 135% | viability [8, 20] 131% | viability [8, 23] 143% | viability [8, 24] 129% | viability [8, 27] 151% | viability [8, 28] 131% | viability [8, 31] 140% | viability [8, 32] 122% | viability [8, 35] 126% | viability [8, 36] 133% | viability [8, 39] 125% | viability [8, 40] 123% | viability [8, 43] 128% | viability [8, 44] 121%

COc1cc(N2CCC(O)CC2)ccc1Nc1cc(Nc2ccccc2S(=O)(=O)C(C)C)c2cc[nH]c2n1
active: AC50 [1] 23500 nM | AC50 [2] 10500 nM | AC50 [3] 7420 nM | AC50 [4] 16600 nM
inactive: outcome [5]

CC(C)C(=O)OCC(=O)[C@@]12O[C@H](C3CCCCC3)O[C@@H]1C[C@H]1[C@@H]3CCC4=CC(=O)C=C[C@]4(C)[C@H]3[C@@H](O)C[C@@]12C
inactive: z-score [7, 13] -0.376
1.73: z-score [7, 14]
active: AC50 [1] 13200 nM | AC50 [2] 13200 nM | AC50 [3] 8330 nM | AC50 [4] 2950 nM | IC50 [5] 14800 nM

C=CC(=O)Nc1cc(Nc2nccc(-c3cn(C)c4ccccc34)n2)c(OC)cc1N(C)CCN(C)C
active: AC50 [1] 2950 nM | AC50 [2] 7420 nM | AC50 [3] 3720 nM | AC50 [4] 2630 nM | IC50 [5] 9340 nM | viability [8, 17] 95.5% | viability [8, 18] 94.3% | viability [8, 41] 91.6% | viability [8, 42] 91.7% | viability [8, 43] 2.67% | viability [8, 44] 3.48% | viability [8, 45] 8.99% | viability [8, 46] 78.5%
inactive: fold change [6, 9] 0.975 | z-score [7, 13] -0.292 | viability [8, 15] 110% | viability [8, 16] 114% | viability [8, 19] 106% | viability [8, 20] 108% | viability [8, 21] 103% | viability [8, 22] 103% | viability [8, 23] 120% | viability [8, 24] 120% | viability [8, 25] 103% | viability [8, 26] 106% | viability [8, 27] 127% | viability [8, 28] 118% | viability [8, 29] 108% | viability [8, 30] 106% | viability [8, 31] 133% | viability [8, 32] 132% | viability [8, 33] 105% | viability [8, 34] 107% | viability [8, 35] 158% | viability [8, 36] 170% | viability [8, 37] 108% | viability [8, 38] 108% | viability [8, 39] 147% | viability [8, 40] 173%
0.432: fold change [6, 10]
2830: cell count [6, 12]
1.23: z-score [7, 14]
2760: cell count [6, 11]
